In PubChem BioAssay (NCI):
This is part of a sample that, as a whole, favours compounds with a hit. Of some 79,000 tested, about 15% had one in any assay. Unmarked numbers belong to inactive results. Active and inactive are the calls of the source. Rule as the data show it: active = growth inhibition above about 70%; inactive = the rest.

Columns and labels:
[1] = NCI Yeast Anticancer Drug Screen. Data for the wt1 strain (AID 149);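 also: 0% = growth of vehicle-treated wt1 cultures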; details: S. cerevisiae wt1 strain (SPY 50644) growth inhibition, stronger effect = higher value
In short: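 Growth inhibition read against vehicle controls after compound exposure of the wt1 yeast strain.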

[2] = NCI Yeast Anticancer Drug Screen. Data for the rad50EPP+ strain (AID 151);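 also: 0% = growth of vehicle-treated control cultures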; details: S. cerevisiae rad50 mutant strain, stronger effect = higher value
In short: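 Genetically defined yeast (rad50EPP+, DNA damage repair alteration) is grown with compound, and inhibition of growth is expressed relative to vehicle-treated controls.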

[3] = NCI Yeast Anticancer Drug Screen. Data for the mgt1 strain (AID 153); details: S. cerevisiae mgt1 mutant growth inhibition, stronger effect = higher value
In short: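 In the mgt1 strain, test compounds were added and growth inhibition was determined relative to vehicle-treated controls.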

[4] = NCI Yeast Anticancer Drug Screen. Data for the rad50 strain (AID 155);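 also: 0% = growth of vehicle-only cultures of the same strain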; details: S. cerevisiae rad50 strain growth inhibition, stronger effect = higher value
In short: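 Readout: growth inhibition relative to vehicle-treated cultures. Compound exposure was carried out in a genetically defined yeast strain deficient in DNA damage repair.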

[5] = NCI Yeast Anticancer Drug Screen. Data for the mec2-1 strain (AID 157); details: S. cerevisiae mec2-1 strain, stronger effect = higher value
In short: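 Each compound was tested on mec2-1 yeast, a strain altered in DNA damage repair or cell cycle control. Growth inhibition is reported relative to vehicle.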

[6] = NCI Yeast Anticancer Drug Screen. Data for the rad14 strain (AID 159);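 also: 0% = growth of vehicle-treated control cultures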; details: S. cerevisiae rad14 strain growth inhibition, stronger effect = higher value
In short: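 Growth inhibition vs vehicle controls; genetically altered yeast strain (DNA damage repair defect) treated with test compounds.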

[7] = NCI Yeast Anticancer Drug Screen. Data for the sgs1 mgt1 strain (AID 161);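 also: 0% = growth of cultures given vehicle only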; details: S. cerevisiae sgs1 mgt1 strain, stronger effect = higher value
In short: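 Test agents were incubated with a DNA-repair-mutant yeast strain. Growth was then read and compared against vehicle-treated controls.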

[8] = NCI Yeast Anticancer Drug Screen. Data for the CLN2oe strain (AID 163);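 also: 0% = growth of vehicle-only control cultures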; details: S. cerevisiae CLN2oe strain, stronger effect = higher value
In short: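 First, the altered yeast strain was treated with each compound; second, its growth was measured; finally, inhibition was derived by comparison with vehicle controls.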

[9] = NCI Yeast Anticancer Drug Screen. Data for the cln2 rad14 strain (AID 165);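 also: 0% = growth equal to vehicle treated cultures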; details: S. cerevisiae cln2 rad14 strain, stronger effect = higher value
In short: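 Test compounds were added to cln2 rad14 yeast cultures; inhibition of growth was then determined by comparison with vehicle treatment.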

[10] = NCI Yeast Anticancer Drug Screen. Data for the bub3 strain (AID 167); details: S. cerevisiae bub3 mutant strain, stronger effect = higher value
In short: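 Readout: yeast growth inhibition, expressed relative to vehicle-only wells. The test organism is a mutant strain from a panel with lesions in DNA repair or checkpoint genes.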

[11] = NCI Yeast Anticancer Drug Screen. Data for the wt2 strain (AID 169);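 also: 0% = growth of vehicle-treated yeast cultures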; details: S. cerevisiae wt2 strain growth inhibition, stronger effect = higher value
In short: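 The panel's yeast strains carry defined changes in DNA repair or cell cycle genes. Each strain is grown with compound, and growth loss is scored relative to vehicle.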

[12] = NCI Yeast Anticancer Drug Screen. Data for the mlh1 strain (AID 171);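 also: 0% = growth of vehicle-treated control cultures of the same strain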; details: S. cerevisiae mlh1 strain growth inhibition, stronger effect = higher value
In short: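 Inhibition values reflect reduced yeast growth in the presence of compound, referenced to vehicle controls, using a strain chosen for its alteration in DNA repair or cell cycle control.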

[13] = NCI Yeast Anticancer Drug Screen. Data for the sgs1 strain (AID 173);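 also: 0% = growth of vehicle-only control cultures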; details: S. cerevisiae sgs1 mutant, stronger effect = higher value
In short: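 Vehicle-treated cultures served as reference for growth inhibition of a yeast strain altered in DNA damage repair or cell cycle control after compound exposure.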

[14] = NCI Yeast Anticancer Drug Screen. Data for the mlh1 rad18 strain (AID 175); details: S. cerevisiae mlh1 rad18 strain growth inhibition, stronger effect = higher value
In short: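 Inhibition values reflect reduced growth of mutant yeast versus vehicle-treated controls following compound exposure; the mutations affect DNA damage repair.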

[15] = NCI Yeast Anticancer Drug Screen. Data for the rad18 strain (AID 177); details: S. cerevisiae rad18 mutant growth inhibition, stronger effect = higher value
In short: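 Steps: expose repair-mutant yeast to compound; measure growth; express as inhibition relative to vehicle control.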

[16] = at 5.0 µM (retest, dose inferred, filed as 0.5)
[17] = at 50.0 µM (retest, dose inferred, filed as 5.0)

For `NCCOc1ccc(/C(=C(/Cl)c2ccccc2)c2ccccc2)cc1`, the growth inhibition ([1]; at 1.2 µM) was 1%, the growth inhibition ([1]; at 3.7 µM) was -4% and the growth inhibition ([1]; at 11.0 µM) was 5%. For the same compound, the growth inhibition ([1]; at 33.0 µM) was 98% (active), the growth inhibition ([1]; at 100.0 µM) was 97% (active) and the growth inhibition ([2]; at 1.2 µM) was 0%. For the same compound, the growth inhibition ([2]; at 3.7 µM) was 9%, the growth inhibition ([2]; at 11.0 µM) was 15% and the growth inhibition ([2]; at 33.0 µM) was 97% (active). For the same compound, the growth inhibition ([2]; at 100.0 µM) was 96% (active), the growth inhibition ([3]; at 1.2 µM) was -6% and the growth inhibition ([3]; at 3.7 µM) was -7%. The growth inhibition ([3]; at 11.0 µM) was 13%, the growth inhibition ([3]; at 33.0 µM) was 98% (active) and the growth inhibition ([3]; at 100.0 µM) was 96% (active). For the same compound, the growth inhibition ([4]; at 1.2 µM) was -3%, the growth inhibition ([4]; at 3.7 µM) was 3% and the growth inhibition [4, 16] was 17%. For the same compound, the growth inhibition ([4]; at 11.0 µM) was 39%, the growth inhibition ([4]; at 33.0 µM) was 99% (active) and the growth inhibition [4, 17] was 98% (active). The growth inhibition ([4]; at 50.0 µM) was 85.5% (active), the growth inhibition ([4]; at 100.0 µM) was 96% (active) and the growth inhibition ([5]; at 1.2 µM) was -5%. It also gave a growth inhibition ([5]; at 3.7 µM) of -17%, a growth inhibition [5, 16] of 7% and a growth inhibition ([5]; at 11.0 µM) of 11%. The growth inhibition ([5]; at 33.0 µM) was 98% (active), the growth inhibition [5, 17] was 99% (active) and the growth inhibition ([5]; at 50.0 µM) was 93.8% (active). The growth inhibition ([5]; at 100.0 µM) was 97% (active), the growth inhibition ([6]; at 1.2 µM) was -16% and the growth inhibition ([6]; at 3.7 µM) was -18%. For the same compound, the growth inhibition ([6]; at 11.0 µM) was 72% (active), the growth inhibition ([6]; at 33.0 µM) was 98% (active) and the growth inhibition ([6]; at 100.0 µM) was 96% (active). The growth inhibition [7, 16] was 7%, the growth inhibition [7, 17] was 98% (active) and the growth inhibition ([7]; at 50.0 µM) was 92.7% (active). For the same compound, the growth inhibition ([8]; at 1.2 µM) was 18%, the growth inhibition ([8]; at 3.7 µM) was 12% and the growth inhibition ([8]; at 11.0 µM) was 36%. The growth inhibition ([8]; at 33.0 µM) was 98% (active), the growth inhibition ([8]; at 100.0 µM) was 96% (active) and the growth inhibition [9, 16] was 37%. For the same compound, the growth inhibition [9, 17] was 98% (active), the growth inhibition ([9]; at 50.0 µM) was 92.2% (active) and the growth inhibition ([10]; at 1.2 µM) was 0%. The growth inhibition ([10]; at 3.7 µM) was -35%, the growth inhibition [10, 16] was -11% and the growth inhibition ([10]; at 11.0 µM) was 14%. For the same compound, the growth inhibition ([10]; at 33.0 µM) was 99% (active), the growth inhibition [10, 17] was 98% (active) and the growth inhibition ([10]; at 50.0 µM) was 91.8% (active). For the same compound, the growth inhibition ([10]; at 100.0 µM) was 96% (active), the growth inhibition ([11]; at 1.2 µM) was -4% and the growth inhibition ([11]; at 3.7 µM) was 0%. The growth inhibition ([11]; at 11.0 µM) was 2%, the growth inhibition ([11]; at 33.0 µM) was 98% (active) and the growth inhibition ([11]; at 100.0 µM) was 97% (active). For the same compound, the growth inhibition ([12]; at 1.2 µM) was 18%, the growth inhibition ([12]; at 3.7 µM) was 10% and the growth inhibition ([12]; at 11.0 µM) was 34%. For the same compound, the growth inhibition ([12]; at 33.0 µM) was 99% (active), the growth inhibition ([12]; at 100.0 µM) was 97% (active) and the growth inhibition ([13]; at 1.2 µM) was 26%. For the same compound, the growth inhibition ([13]; at 3.7 µM) was 23%, the growth inhibition ([13]; at 11.0 µM) was 55% and the growth inhibition ([13]; at 33.0 µM) was 99% (active). For the same compound, the growth inhibition ([13]; at 100.0 µM) was 97% (active), the growth inhibition [14, 16] was -1% and the growth inhibition [14, 17] was 98% (active). For the same compound, the growth inhibition ([14]; at 50.0 µM) was 88.7% (active), the growth inhibition ([15]; at 1.2 µM) was 16% and the growth inhibition ([15]; at 3.7 µM) was 29%. The growth inhibition ([15]; at 11.0 µM) was 30%, the growth inhibition ([15]; at 33.0 µM) was 99% (active) and the growth inhibition ([15]; at 100.0 µM) was 97% (active).
